Read-out in assay [1]: Transforming growth factor beta 1 (TGFb1), TGFB1 (gene 7040)
Nature of the assay: BSK_KF3CT_TGFb1: BioMAP Diversity Plus: KF3CT Assay for Transforming growth factor beta 1 (TGFb1) Biomarker Activity (AID 2283072). The settings on record: primary human keratinocytes with fibroblasts; actives raise or lower the signal. The gist of the method:
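KF3CT co-culture (keratinocytes + fibroblasts), 24 h exposure → TGF-b1 ELISA → bidirectional fit, DMSO = baseline. Parallel SRB total-protein staining (0.1% SRB, 10% TCA fixation, 560 nm) for cytotoxicity.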

Read-out in assay [2]: C-C motif chemokine 2 (Homo sapiens) (UniProt P13500)
Nature of the assay: BSK_KF3CT_MCP1: BioMAP Diversity Plus: KF3CT Assay for Monocyte Chemoattractant Protein 1 (MCP1/CCL2) Biomarker Activity (AID 2283073). The settings on record: primary human keratinocytes with fibroblasts; actives raise or lower the signal. The procedure, abridged:
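KF3CT skin co-culture (keratinocytes/foreskin fibroblasts), 24 h post-dose; MCP-1 by ELISA; gain/loss of signal fit bidirectionally vs DMSO baseline.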

Read-out in assay [3]: Matrix Metallopeptidase 9 (MMP9), MMP9 (gene 4318)
The experiment in a line: BSK_KF3CT_MMP9: BioMAP Diversity Plus: KF3CT Assay for Matrix Metallopeptidase 9 (MMP9) Biomarker Activity (AID 2283074). As to conditions: primary human keratinocytes with fibroblasts; actives raise or lower the signal. The gist of the method: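 ELISA read-out of MMP-9 at 24 h post-dosing in a co-culture of human skin keratinocytes and foreskin fibroblasts. Gain or loss of signal was fitted in both directions against DMSO.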

Read-out in assay [4]: CD40, CD40 (gene 958)
The experiment in a line: BSK_LPS_CD40: BioMAP Diversity Plus: LPS Assay for CD40 Biomarker Activity (AID 2283076). As to conditions: primary human HUVEC with PBMC; actives raise or lower the signal. The procedure, abridged: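 ELISA readout of CD40 in HUVEC/PBMC co-culture (BSK_LPS system), 24 h post-dosing; bidirectional curve fit, DMSO baseline; parallel SRB total-protein staining for cytotoxicity.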

Read-out in assay [5]: E-selectin (Homo sapiens) (UniProt P16581)
Nature of the assay: BSK_LPS_Eselectin: BioMAP Diversity Plus: LPS Assay for Eselectin Biomarker Activity (AID 2283077). As to conditions: primary human HUVEC with PBMC; actives raise or lower the signal. The procedure, abridged:
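ELISA readout of E-selectin, 24 h post-dose, HUVEC + PBMC co-culture (LPS system). Gain or loss of signal vs DMSO baseline, bidirectional fit.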

Read-out in assay [6]: Interleukin-8 (IL8), CXCL8 (gene 3576)
Nature of the assay: BSK_LPS_IL8: BioMAP Diversity Plus: LPS Assay for Interleukin-8 (IL8) Biomarker Activity (AID 2283078). The settings on record: primary human HUVEC with PBMC; actives raise or lower the signal. The gist of the method:
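HUVEC + PBMC co-culture, LPS-activated; test chemicals dosed, IL-8 read by ELISA at 24 h. Bidirectional curve fit vs DMSO baseline (gain or loss of signal).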

Assay [7] is described as follows: BSK_LPS_SRB: Viability Assessment in the BioMAP Diversity Plus: LPS Assay (AID 2283079).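 Note: total protein by sulforhodamine B absorbance as a cytotoxicity measure; measured one day after compound addition.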 The settings on record: primary human HUVEC with PBMC. The gist of the method:
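HUVEC + PBMC co-culture, LPS-stimulated; compound 24 h. 10% TCA fix, 0.1% SRB stain, A560. Bidirectional fit vs DMSO.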

Read-out in assay [8]: Interleukin-1 alpha (IL1a), IL1A (gene 3552)
Nature of the assay: BSK_LPS_IL1a: BioMAP Diversity Plus: LPS Assay for Interleukin-1 alpha (IL1a) Biomarker Activity (AID 2283080). The settings on record: primary human HUVEC with PBMC; actives raise or lower the signal. The gist of the method:
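HUVEC/PBMC co-culture, LPS system; 24 h after dosing; IL-1a by ELISA; gain or loss of signal fitted bidirectionally vs DMSO baseline.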

Assay [9] is described as follows: BSK_LPS_PGE2: BioMAP Diversity Plus: LPS Assay for Prostaglandin E2 (PGE2) Biomarker Activity (AID 2283082). As to conditions: primary human HUVEC with PBMC; actives raise or lower the signal. The procedure, abridged:
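Compounds were added to the LPS co-culture of endothelium and PBMC, and PGE2 was measured by ELISA after 24 h. Responses in either direction were fitted with DMSO as baseline.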

Read-out in assay [10]: Tissue Factor, F3 (gene 2152)
The experiment in a line: BSK_LPS_TissueFactor: BioMAP Diversity Plus: LPS Assay for Tissue Factor Biomarker Activity (AID 2283084). The settings on record: primary human HUVEC with PBMC; actives raise or lower the signal. The procedure, abridged:
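HUVEC/PBMC co-culture, LPS-activated; CD142 ELISA read 24 h post-dose; bidirectional curve fit vs DMSO negative control.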

Read-out in assay [11]: Tumor necrosis factor (Homo sapiens) (UniProt P01375)
Nature of the assay: BSK_LPS_TNFa: BioMAP Diversity Plus: LPS Assay for Tumour Necrosis Factor alpha (TNFa) Biomarker Activity (AID 2283085).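 For AC50: TNFa protein level quantified by ELISA in the co-culture.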 As to conditions: primary human HUVEC with PBMC; actives raise or lower the signal. The procedure, abridged:
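Cells (umbilical vein endothelium plus peripheral blood mononuclear cells) were dosed with chemical, incubated 24 h, then TNFa was quantified by ELISA; values derive from bidirectional fitting with DMSO as baseline.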

Read-out in assay [12]: Vascular cell adhesion molecule 1 (VCAM1), VCAM1 (gene 7412)
The experiment in a line: BSK_LPS_VCAM1: BioMAP Diversity Plus: LPS Assay for Vascular cell adhesion molecule 1 (VCAM1) Biomarker Activity (AID 2283086). The settings on record: primary human HUVEC with PBMC; actives raise or lower the signal. The gist of the method:
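Cells are dosed in an LPS-stimulated endothelial/mononuclear co-culture and, after 24 h, VCAM-1 is quantified by ELISA. Activity in either direction is fitted relative to the DMSO negative control.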

Read-out in a further assay: CD38, CD38 (gene 952)
Nature of the assay: BSK_SAg_CD38: BioMAP Diversity Plus: SAg Assay for CD38 Biomarker Activity (AID 2283087). The settings on record: primary human HUVEC with PBMC; actives raise or lower the signal. The gist of the method:
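CD38 quantified by ELISA (fluorescence) in a superantigen-activated endothelial cell–PBMC co-culture at 24 h post-dose. Activity fitted in both directions relative to DMSO; parallel SRB and Alamar Blue cytotoxicity read-outs.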

Read-out in assay [13]: CD40, CD40 (gene 958)
Nature of the assay: BSK_SAg_CD40: BioMAP Diversity Plus: SAg Assay for CD40 Biomarker Activity (AID 2283088). As to conditions: primary human HUVEC with PBMC; actives raise or lower the signal. The procedure, abridged: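 HUVEC/PBMC co-culture, 24 h post-dose; CD40 by ELISA, fluorescence intensity; bidirectional fit vs DMSO negative control.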

Read-out in the next assay: CD69, CD69 (gene 969)
The experiment in a line: BSK_SAg_CD69: BioMAP Diversity Plus: SAg Assay for CD69 Biomarker Activity (AID 2283089).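 For AC50: cell surface CD69 protein quantified by ELISA with fluorescence detection.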 As to conditions: primary human HUVEC with PBMC; actives raise or lower the signal. The procedure, abridged: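 HUVEC co-cultured with PBMC were dosed with chemical, and CD69 was measured by ELISA with fluorescence read-out 24 h later. Bidirectional curve fitting used DMSO as negative control and activity baseline.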

Read-out in assay [14]: Monocyte Chemoattractant Protein-1 (MCP1), CCL2 (gene 6347)
Nature of the assay: BSK_SAg_MCP1: BioMAP Diversity Plus: SAg Assay for Monocyte Chemoattractant Protein-1 (MCP1) Biomarker Activity (AID 2283090). As to conditions: primary human HUVEC with PBMC; actives raise or lower the signal. The procedure, abridged:
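Values derive from bidirectional fitting of ELISA-measured MCP1 against DMSO controls. Readings were taken 24 h after dosing human vascular endothelial cells co-cultured with peripheral blood mononuclear cells under superantigen stimulation.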

Read-out in assay [15]: E-selectin (Homo sapiens) (UniProt P16581)
The experiment in a line: BSK_SAg_Eselectin: BioMAP Diversity Plus: SAg Assay for Eselectin Biomarker Activity (AID 2283091). The settings on record: primary human HUVEC with PBMC; actives raise or lower the signal. The gist of the method: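 E-selectin ELISA readout at 24 h post-dosing in human umbilical vein endothelial cell/PBMC co-culture; gain or loss of signal fitted relative to DMSO baseline.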

Read-out in assay [16]: Macrophage colony-stimulating factor (MCSF), CSF1 (gene 1435)
The experiment in a line: BSK_LPS_MCSF: BioMAP Diversity Plus: LPS Assay for Macrophage colony-stimulating factor (MCSF) Biomarker Activity (AID 2283083). The settings on record: primary human HUVEC with PBMC; actives raise or lower the signal. The gist of the method:
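HUVEC + PBMC co-culture (human primary), 24 h post-dose; M-CSF by ELISA; gain/loss of signal fitted bidirectionally vs DMSO baseline.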

Calls of active or inactive are those of the source. Rule for the calls: active = hit-call score of the fitted dose curve at least 0.9, where 1 is the maximum; inactive = score below 0.9.

Chain of E-selectin (Homo sapiens) (P16581 whole entry, looked up): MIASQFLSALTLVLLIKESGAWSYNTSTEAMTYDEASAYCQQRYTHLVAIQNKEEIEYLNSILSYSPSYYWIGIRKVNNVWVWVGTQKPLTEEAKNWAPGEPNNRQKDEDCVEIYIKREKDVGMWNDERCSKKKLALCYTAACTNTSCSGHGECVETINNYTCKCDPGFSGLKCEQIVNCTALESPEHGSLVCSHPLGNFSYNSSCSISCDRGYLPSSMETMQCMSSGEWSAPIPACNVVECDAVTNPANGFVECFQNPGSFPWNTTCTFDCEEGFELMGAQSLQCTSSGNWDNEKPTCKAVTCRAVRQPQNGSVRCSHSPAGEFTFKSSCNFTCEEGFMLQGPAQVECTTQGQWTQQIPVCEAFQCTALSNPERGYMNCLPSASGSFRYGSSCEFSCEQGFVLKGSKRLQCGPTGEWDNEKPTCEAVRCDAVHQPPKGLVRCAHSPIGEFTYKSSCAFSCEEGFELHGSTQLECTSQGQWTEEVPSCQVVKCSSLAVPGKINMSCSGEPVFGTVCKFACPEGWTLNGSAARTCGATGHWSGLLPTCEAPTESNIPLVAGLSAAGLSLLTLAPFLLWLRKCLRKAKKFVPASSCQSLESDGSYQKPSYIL
Chain of Tumor necrosis factor (Homo sapiens) (P01375 whole entry, looked up): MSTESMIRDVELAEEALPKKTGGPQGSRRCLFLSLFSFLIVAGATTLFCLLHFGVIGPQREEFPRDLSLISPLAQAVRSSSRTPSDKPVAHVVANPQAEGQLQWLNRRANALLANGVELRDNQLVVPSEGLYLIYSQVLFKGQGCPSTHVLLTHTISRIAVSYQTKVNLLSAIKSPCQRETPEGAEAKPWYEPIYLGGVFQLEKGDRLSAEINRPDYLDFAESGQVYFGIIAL

Regarding `COCCOCCOC`, the outcome in assay [1] is “inactive”; in assay [2] it was “inactive”; in assay [3], “inactive”; with CD40, CD40 (gene 958) [4], “inactive”; in [5] it was “inactive”; in assay [6], “inactive”. Further, the outcome in assay [7], in assay [8], in [9], in assay [10], in assay [11] and in assay [12] was inactive. In addition, the outcome is “inactive” with CD38, CD38 (gene 952); “inactive” with CD40, CD40 (gene 958) [13]; “inactive” with CD69, CD69 (gene 969); “inactive” in assay [14]; “inactive” in assay [15].
`Cc1cc(NC(=O)C(=O)O)cc(C)c1Oc1ccc(O)c2c1CCC2`: the outcome is “inactive” in assay [1]; “inactive” in [2]; “inactive” in assay [3]; “inactive” in the assay with CD40, CD40 (gene 958) [4]; “inactive” in assay [5]; “inactive” in assay [6]. The result in [7], in assay [8], in assay [9], in assay [16], in assay [10] and in [12] was inactive. Also, the outcome with CD38, CD38 (gene 952) was “inactive”; with CD40, CD40 (gene 958) [13], “inactive”; with CD69, CD69 (gene 969), “inactive”; in assay [14] it was “inactive”; in assay [15], “inactive”.
Broadly, the AC50 is the midpoint of the concentration-response curve, whichever way the signal moves. On to `CNCc1cc(F)ccc1Oc1ccc(Cl)c(Cl)c1`, for which the result in [1], in assay [2], in assay [3], in assay [5], in [8] and in assay [9] was inactive. Moreover, the result in [10] and in assay [12] was inactive. Besides, the AC50 with CD40, CD40 (gene 958) [4] was 15 µM (active); in [6], 15.7 µM (active); in assay [7] it was 30 µM (active); in assay [11], 0.461 µM (active); in the assay with CD38, CD38 (gene 952), 28.5 µM (active); with CD40, CD40 (gene 958) [13], 36.5 µM (active). Also, the AC50 is 26.3 µM (active) with CD69, CD69 (gene 969); 26.4 µM (active) in assay [14]; 20 µM (active) in [15].

(Values after PubChem BioAssay (EPA / NIEHS).)
